VP16 counter: Gal4-VP16 reporter inhibition counter-screen; Drosophila S2 Gal4-VP16 UAS-luciferase, luminescence, 20 h; Potency, µM (doses to about 53.6 µM), for the others: top-dose activity, negative = inhibition, hits mostly inhibitors; actives 3.5% (n = 310,000);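 also: Gal4-VP16 expression switched on by copper sulfate through the metallothionein promoter; nearly all actives have a fitted effect of over 50% in size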
12-LOX inh: inhibitors of human 12S-lipoxygenase ALOX12; P18054; purified 12hLO, xylenol orange hydroperoxide absorbance; Potency, µM (titrated, usually from 108 µM), for the others: top-dose activity change, negative = inhibition, usual class: inhibitors; actives 1.1% (n = 580,000)
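Hydroperoxide product was detected by ferrous iron/xylenol orange as the 573 to 405 nm absorbance ratio. Arachidonic acid at 40 uM (final) was turned over for 30 min at room temperature by 150 nM human 12hLO, pH 7.0 Hepes buffer, after 15 min compound preincubation.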
TDP1 cell noCPT: qHTS for Inhibitors of human tyrosyl-DNA phosphodiesterase 1 (TDP1): qHTS in cells in absence of CPT. Potency, µM (titrated, usually from 46.2 µM), inactives show at the highest dose activity change, negative = growth inhibition, hits mostly inhibitors. actives 15% (n = 420,000). DT40 Tdp1-/- hTDP1 cells, no CPT, ATP luminescence, 48 h. AID 686978, 2013; also: nearly all actives have a fitted effect of over 55% in size
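Growth kinetics read by CellTiter-Glo luminescence after ≥48 hr at 37 °C. Cells: DT40 Tdp1-/- stably carrying human TDP1, 400 per well, compound exposure in the absence of CPT (DMSO vehicle).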
TDP1 cell CPT: growth inhibition of DT40 Tdp1-/-;hTDP1 cells with camptothecin (screen for TDP1 inhibitors); Potency, µM (titrated, usually from 46.2 µM), for inactives: at the highest dose activity change, negative = growth inhibition, most hits filed as inhibitors; chicken DT40 Tdp1-/-;hTDP1 cells + 20 nM CPT, ATP luminescence, 48 h; actives 12% (n = 420,000); also: nearly all actives have a fitted effect of over 55% in size
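Chicken DT40 Tdp1-/- cells complemented with human TDP1, 400 cells/well, exposed to compounds plus 20 nM camptothecin for at least 48 h at 37 C; viability read as ATP content by CellTiter-Glo luminescence.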
ELG1 repair inh: ELG1-dependent DNA repair inhibition | Potency, µM (doses to about 46.1 µM), for the others: top-dose activity change, negative = inhibition, usual class: inhibitors | HEK293T ELG1-luciferase reporter, luminescence, 16 h; DNA damage induced by 5-fluorouridine | AID 504467 | actives 2.3% (n = 330,000); also: nearly all actives have a fitted effect of over 55% in size
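Quantitative HTS, concentration-response format. 2,000 cells/well co-treated with 5-fluorouridine and compound, 16 hr in 5% CO2 at 37 °C; ONE-Glo luminescence read after 30 min.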
RORgamma inh: inhibitors of mouse ROR gamma transcriptional activity | Drosophila S2 Gal4-RORgamma UAS-luciferase reporter, 20 h | AID 2551 | actives 5.4% (n = 310,000) | Potency, µM (series often up to 53.6 µM), for inactives: top-dose activity change, negative = inhibition, hits mostly inhibitors; also: nearly all actives have a fitted effect of over 60% in size
Target sequence (P51450 whole entry, looked up, the tested form may be a part): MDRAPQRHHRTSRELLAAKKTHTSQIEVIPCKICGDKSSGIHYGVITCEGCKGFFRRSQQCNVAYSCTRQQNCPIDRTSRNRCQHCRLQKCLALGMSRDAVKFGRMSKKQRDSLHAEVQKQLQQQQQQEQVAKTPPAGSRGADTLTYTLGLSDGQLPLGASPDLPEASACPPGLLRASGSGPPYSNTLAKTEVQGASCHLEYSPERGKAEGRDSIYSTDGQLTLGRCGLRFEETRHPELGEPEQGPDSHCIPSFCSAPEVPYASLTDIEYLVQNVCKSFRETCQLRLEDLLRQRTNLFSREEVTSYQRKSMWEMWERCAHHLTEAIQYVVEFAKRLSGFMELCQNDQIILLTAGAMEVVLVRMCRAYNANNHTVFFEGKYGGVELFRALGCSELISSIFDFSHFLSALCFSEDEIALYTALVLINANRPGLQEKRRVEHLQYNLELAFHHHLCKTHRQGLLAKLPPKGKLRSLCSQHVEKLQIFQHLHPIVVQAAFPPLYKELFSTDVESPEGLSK
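Luciferase reporter read in Schneider cells carrying Gal4-RORγ (mouse) and UAS-Photinus luciferase; cells given compound 1 h before 700 uM copper sulfate induction, then incubated 20 h at ambient temperature.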
* hit, by the source's call; [ ] = another dose, or the depositor's remark. Sampled rows, rich in hits. Any-hit rate of the full collection: about 15%. Calls follow the shape of the dose curve; as a rule, active = well fitted curve in the direction sought with a large enough effect; inconclusive = small, poorly fitted or top-dose-only effect, or another doubt; inactive = no such curve, though single readings can be large; an effect the other way counts as inactive or inconclusive. % is scaled to controls: 0 for no effect and ±100 for the full control effect; potency is read from the fitted curve at half-maximal effect.

`CCC(=O)N1CCc2c(sc3ncnc(N)c23)C1` gave 12-LOX inh -8.2%.
For CSCCC(NC(N)=O)C(=O)N(C)CC(=O)Nc1cc(C)ccc1C (stereo not drawn) the results were VP16 counter 1.4%, 12-LOX inh -3.2%, TDP1 cell noCPT 3.2%, TDP1 cell CPT -4.5%, ELG1 repair inh 7.1% and RORgamma inh 26.1%.
For CCOc1ccc(NC(=O)CSc2ncc(-c3ccc(F)cc3)n2Cc2ccco2)cc1 the results were VP16 counter inconclusive, 12-LOX inh 28.2%, TDP1 cell noCPT inconclusive, TDP1 cell CPT inconclusive, ELG1 repair inh 16.4µM* and RORgamma inh inconclusive.
Clc1ncc(CN2CCN(c3ccccc3)CC2)s1 was read as VP16 counter -4.6%, 12-LOX inh 0.5%, TDP1 cell noCPT -5.9%, TDP1 cell CPT -13.1%, ELG1 repair inh -13.0% and RORgamma inh 0.2%.
Screening Cc1ccc2oc(-c3cccc(NC(=S)NC(=O)c4cccs4)c3)nc2c1 returned VP16 counter 17.4%, 12-LOX inh -17.5%, TDP1 cell noCPT inconclusive, TDP1 cell CPT inconclusive, ELG1 repair inh inconclusive and RORgamma inh -43.1%.
For COc1ccc(NC(=O)CCn2c(=O)c3cccn3c3cccnc32)c(OC)c1 the results were 12-LOX inh -25.2%, TDP1 cell noCPT 14.6µM* and TDP1 cell CPT inconclusive.
Screening COc1ccc(Cl)cc1NC(=O)c1c(NCc2ccc(C)o2)sc2c1CCCCC2 returned 12-LOX inh inconclusive, TDP1 cell noCPT 14.6µM* and TDP1 cell CPT 9.2µM*.
`CC(C)(C)c1nnc2sc(SCC(=O)c3ccc(Cl)cc3)nn2c1=O` gave VP16 counter -11.3%, TDP1 cell noCPT inconclusive, TDP1 cell CPT -23.7%, ELG1 repair inh inconclusive and RORgamma inh 23.9%.
CCn1cc(CN(C)C(=O)CCC[C@H]2NC[C@@H]3C[C@H]2CN(Cc2ccccc2)C3)c(C)n1 was read as 12-LOX inh 28.7%.
`Cc1cc(SCC(=O)c2ccccc2)n2ncc(-c3ccccc3)c2n1` gave VP16 counter -7.8%, 12-LOX inh 2.6%, TDP1 cell noCPT 7.31µM*, TDP1 cell CPT inconclusive, ELG1 repair inh inconclusive and RORgamma inh -13.2%.
For Oc1c(Cl)cc(Cl)cc1Sc1cc(Cl)cc(Cl)c1O the results were VP16 counter 12.6µM*, TDP1 cell noCPT 23.1µM*, TDP1 cell CPT inconclusive, ELG1 repair inh -20.5% and RORgamma inh inconclusive.
O=C(CSc1nnc(-c2ccc(Br)cc2)o1)N1CCN(C(=O)c2ccco2)CC1 was read as VP16 counter 3.5%, 12-LOX inh 7.7%, TDP1 cell noCPT 18.4µM*, TDP1 cell CPT inconclusive, ELG1 repair inh 23.1µM* and RORgamma inh 41.5%.
For CC1CCN(C(=O)c2ccc(S(=O)(=O)Cc3ccccc3F)c([N+](=O)[O-])c2)CC1 the results were VP16 counter -4.7%, 12-LOX inh -12.1%, TDP1 cell noCPT 16.4µM*, TDP1 cell CPT inconclusive, ELG1 repair inh 20.6µM* and RORgamma inh 6.2%.
Screening O=C1NC(Cc2ccccc2)c2nc3ccc(Cl)cc3c(=O)n2-c2ncccc21 (stereo not drawn) returned 12-LOX inh -2.4%, TDP1 cell noCPT 20.6µM* and TDP1 cell CPT inconclusive.
For O=C(NC[C@H]1Cn2c(-c3ccc4c(c3)OCO4)cnc2CO1)Nc1ccc(F)cc1 the results were 12-LOX inh 2.5%[176 µM].
COc1ccc(C2c3ccc4ccccc4c3Oc3ncn(CCO)c(=N)c32)cc1 (stereo not drawn) was read as VP16 counter inconclusive, TDP1 cell noCPT 25.9µM*, TDP1 cell CPT inconclusive, ELG1 repair inh 5.9% and RORgamma inh inconclusive.
